Reference: PubChem BioAssay (EPA / NIEHS)
Several values for one entry are separate records, joined by “and”; a condition that tells them apart may be missing. Equal entries are not always repeated. More than one record can exist for a structure, and the calls need not agree. Activity calls are given as the source filed them. Rule for the calls: active = hit-call score of the fitted dose curve at least 0.9, where 1 is the maximum; inactive = score below 0.9.

Tests used:
[1] = read-out: Interleukin-1 alpha (IL1a), IL1A (gene 3552); test: BSK_LPS_IL1a: BioMAP Diversity Plus: LPS Assay for Interleukin-1 alpha (IL1a) Biomarker Activity (AID 2283080); conditions: primary human HUVEC with PBMC; actives raise or lower the signal
Procedure, shortened: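 Human umbilical vein endothelial cells co-cultured with PBMC and stimulated with LPS; IL-1a measured by ELISA 24 h after dosing. Bidirectional fitting against DMSO; cytotoxicity checked by SRB staining in parallel cultures.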

[2] = read-out: Monocyte Chemoattractant Protein-1 (MCP1), CCL2 (gene 6347); test: BSK_LPS_MCP1: BioMAP Diversity Plus: LPS Assay for Monocyte Chemoattractant Protein-1 (MCP1) Biomarker Activity (AID 2283081); conditions: primary human HUVEC with PBMC; actives raise or lower the signal;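 for AC50: secreted MCP-1 protein quantified by ELISA in culture supernatant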
Procedure, shortened: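 Human umbilical vein endothelial cells co-cultured with PBMC, LPS-stimulated; secreted MCP-1 measured by ELISA 24 h after compound addition. Bidirectional curve fitting against DMSO baseline; SRB total-protein staining in parallel cultures for cytotoxicity.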

[3] = BSK_LPS_PGE2: BioMAP Diversity Plus: LPS Assay for Prostaglandin E2 (PGE2) Biomarker Activity (AID 2283082); conditions: primary human HUVEC with PBMC; actives raise or lower the signal;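 for AC50: secreted prostaglandin E2 measured by ELISA in LPS-stimulated co-culture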
Procedure, shortened: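 PGE2 release measured by ELISA in an LPS-activated co-culture of human umbilical vein endothelial cells and peripheral blood mononuclear cells, read at 24 h post-dosing. DMSO served as baseline for bidirectional curve fitting.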

[4] = read-out: Macrophage colony-stimulating factor (MCSF), CSF1 (gene 1435); test: BSK_LPS_MCSF: BioMAP Diversity Plus: LPS Assay for Macrophage colony-stimulating factor (MCSF) Biomarker Activity (AID 2283083); conditions: primary human HUVEC with PBMC; actives raise or lower the signal
Procedure, shortened: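 HUVEC–PBMC co-culture, M-CSF measured by ELISA 24 h after chemical dosing. Fitted in both directions relative to DMSO as negative control; overt cytotoxicity assessed by SRB total-protein staining in parallel cultures.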

[5] = read-out: Tissue Factor, F3 (gene 2152); test: BSK_LPS_TissueFactor: BioMAP Diversity Plus: LPS Assay for Tissue Factor Biomarker Activity (AID 2283084); conditions: primary human HUVEC with PBMC; actives raise or lower the signal
Procedure, shortened: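 Human umbilical vein endothelial cells co-cultured with PBMC were dosed with compound. Cell-surface CD142 was measured by ELISA 24 h later. Activity was fitted bidirectionally against DMSO, with SRB total-protein staining in parallel cultures for cytotoxicity.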

[6] = read-out: Tumor necrosis factor (Homo sapiens) (UniProt P01375); test: BSK_LPS_TNFa: BioMAP Diversity Plus: LPS Assay for Tumour Necrosis Factor alpha (TNFa) Biomarker Activity (AID 2283085); conditions: primary human HUVEC with PBMC; actives raise or lower the signal;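 for AC50: TNFa protein level quantified by ELISA in the co-culture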
Procedure, shortened: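 TNFa was quantified by ELISA in LPS-activated co-cultures of human endothelial cells and PBMC, 24 h post-dosing. Both increases and decreases versus DMSO were fitted.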

[7] = read-out: Vascular cell adhesion molecule 1 (VCAM1), VCAM1 (gene 7412); test: BSK_LPS_VCAM1: BioMAP Diversity Plus: LPS Assay for Vascular cell adhesion molecule 1 (VCAM1) Biomarker Activity (AID 2283086); conditions: primary human HUVEC with PBMC; actives raise or lower the signal
Procedure, shortened: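 VCAM-1 quantified by ELISA in an LPS-activated co-culture of human endothelial cells and peripheral blood mononuclear cells, read 24 h post-treatment. Fitted in both directions versus DMSO; parallel SRB staining flags overt cytotoxicity.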

CD38, CD38 (gene 952) = test: BSK_SAg_CD38: BioMAP Diversity Plus: SAg Assay for CD38 Biomarker Activity (AID 2283087); conditions: primary human HUVEC with PBMC; actives raise or lower the signal
Procedure, shortened: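 CD38 quantified by ELISA (fluorescence) in a superantigen-activated endothelial cell–PBMC co-culture at 24 h post-dose. Activity fitted in both directions relative to DMSO; parallel SRB and Alamar Blue cytotoxicity read-outs.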

CD40, CD40 (gene 958) = test: BSK_SAg_CD40: BioMAP Diversity Plus: SAg Assay for CD40 Biomarker Activity (AID 2283088); conditions: primary human HUVEC with PBMC; actives raise or lower the signal
Procedure, shortened: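 HUVEC plus PBMC co-culture, superantigen-activated, with CD40 read by ELISA 24 h after dosing. Curves fitted in both directions against DMSO. Overt cytotoxicity checked by parallel SRB total-protein staining.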

CD69, CD69 (gene 969) = test: BSK_SAg_CD69: BioMAP Diversity Plus: SAg Assay for CD69 Biomarker Activity (AID 2283089); conditions: primary human HUVEC with PBMC; actives raise or lower the signal;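 for AC50: cell surface CD69 protein quantified by ELISA with fluorescence detection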
Procedure, shortened: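 Endothelial/PBMC co-culture; chemical added; 24 h incubation; CD69 ELISA with fluorescence detection; bidirectional fit vs DMSO.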

[8] = read-out: Monocyte Chemoattractant Protein-1 (MCP1), CCL2 (gene 6347); test: BSK_SAg_MCP1: BioMAP Diversity Plus: SAg Assay for Monocyte Chemoattractant Protein-1 (MCP1) Biomarker Activity (AID 2283090); conditions: primary human HUVEC with PBMC; actives raise or lower the signal
Procedure, shortened: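 Values derive from bidirectional fitting of ELISA-measured MCP1 against DMSO controls. Readings were taken 24 h after dosing human vascular endothelial cells co-cultured with peripheral blood mononuclear cells under superantigen stimulation.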

[9] = read-out: E-selectin (Homo sapiens) (UniProt P16581); test: BSK_SAg_Eselectin: BioMAP Diversity Plus: SAg Assay for Eselectin Biomarker Activity (AID 2283091); conditions: primary human HUVEC with PBMC; actives raise or lower the signal
Procedure, shortened: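 Human umbilical vein endothelial cells co-cultured with peripheral blood mononuclear cells, SAg system. E-selectin is measured by ELISA 24 h after dosing and fitted bidirectionally against DMSO. Cytotoxicity is checked by SRB staining of parallel cultures.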

[10] = read-out: Monokine induced gamma interferon (MIG), CXCL9 (gene 4283); test: BSK_SAg_MIG: BioMAP Diversity Plus: SAg Assay for Monokine induced gamma interferon (MIG) Biomarker Activity (AID 2283092); conditions: primary human HUVEC with PBMC; actives raise or lower the signal
Procedure, shortened: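 Measures CXCL9 protein by ELISA in a human vascular primary-cell co-culture (umbilical vein endothelium with PBMC) 24 h after chemical addition. Activity is scored up or down from the DMSO control.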

[11] = BSK_SAg_PBMCCytotoxicity: PBMC Cytotoxicity Assessment in the BioMAP Diversity Plus: SAg Assay (AID 2283093); conditions: primary human HUVEC with PBMC;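 note: PBMC viability measured as Alamar Blue reduction fluorescence at 546/580 nm; fitted both ways against DMSO so a hit may be loss or gain of signal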;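 for AC50: PBMC superantigen activated with SEB plus TSST-1 one hour after compound addition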
Procedure, shortened: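 Alamar Blue reduction (6 h, ex/em 546/580 nm) read after 90 h culture of PBMC pre-dosed 1 h then stimulated with SEB plus TSST-1, 20 ng/mL each. Gain or loss of signal fitted relative to DMSO.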

[12] = read-out: Interleukin-8 (IL8), CXCL8 (gene 3576); test: BSK_SAg_IL8: BioMAP Diversity Plus: SAg Assay for Interleukin-8 (IL8) Biomarker Activity (AID 2283094); conditions: primary human HUVEC with PBMC; actives raise or lower the signal
Procedure, shortened: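 ELISA readout of IL-8 from a superantigen-activated endothelial/PBMC primary human co-culture, taken 24 h post-dosing and fitted in both directions against DMSO; parallel SRB total-protein staining flags overt cytotoxicity.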

[13] = BSK_SAg_Proliferation: Cell Proliferation Assessment in the BioMAP Diversity Plus: SAg Assay (AID 2283095); conditions: primary human HUVEC with PBMC;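 note: relative cell number as total protein by SRB absorbance in sub-confluent culture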
Procedure, shortened: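 Relative cell number in the endothelial cell/PBMC co-culture was quantified at 96 h by SRB staining (0.1% SRB, 10% TCA fixation, read at 560 nm). Curves were fitted in both directions relative to DMSO baseline.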

[14] = BSK_SAg_SRB: Viability Assessment in the BioMAP Diversity Plus: SAg Assay (AID 2283096); conditions: primary human HUVEC with PBMC;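 note: cells read one day after compound addition; hits may be either gain or loss of signal compared with DMSO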
Procedure, shortened: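 SRB absorbance at 560 nm served as the viability read-out. Cells (HUVEC plus peripheral blood mononuclear cells) were TCA-fixed and stained 24 h post-dosing; activity fitted in both directions against DMSO controls.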

Measured: AC50

Sequence of E-selectin (Homo sapiens) (P16581 whole entry, looked up): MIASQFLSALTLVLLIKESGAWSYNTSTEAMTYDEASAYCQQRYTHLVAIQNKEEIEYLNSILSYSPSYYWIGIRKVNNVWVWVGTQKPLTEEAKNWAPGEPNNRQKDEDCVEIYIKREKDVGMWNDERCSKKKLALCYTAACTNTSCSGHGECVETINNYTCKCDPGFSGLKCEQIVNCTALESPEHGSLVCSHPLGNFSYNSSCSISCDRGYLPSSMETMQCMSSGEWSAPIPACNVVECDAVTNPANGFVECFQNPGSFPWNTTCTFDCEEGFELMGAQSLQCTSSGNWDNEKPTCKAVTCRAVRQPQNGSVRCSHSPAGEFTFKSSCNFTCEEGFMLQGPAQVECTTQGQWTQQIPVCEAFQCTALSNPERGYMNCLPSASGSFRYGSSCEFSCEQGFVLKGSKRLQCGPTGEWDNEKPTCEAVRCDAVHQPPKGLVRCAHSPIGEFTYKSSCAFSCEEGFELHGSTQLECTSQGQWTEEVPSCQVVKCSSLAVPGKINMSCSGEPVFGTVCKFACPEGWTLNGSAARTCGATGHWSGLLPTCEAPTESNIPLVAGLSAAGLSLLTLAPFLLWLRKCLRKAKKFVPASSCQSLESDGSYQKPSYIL
Sequence of Tumor necrosis factor (Homo sapiens) (P01375 whole entry, looked up): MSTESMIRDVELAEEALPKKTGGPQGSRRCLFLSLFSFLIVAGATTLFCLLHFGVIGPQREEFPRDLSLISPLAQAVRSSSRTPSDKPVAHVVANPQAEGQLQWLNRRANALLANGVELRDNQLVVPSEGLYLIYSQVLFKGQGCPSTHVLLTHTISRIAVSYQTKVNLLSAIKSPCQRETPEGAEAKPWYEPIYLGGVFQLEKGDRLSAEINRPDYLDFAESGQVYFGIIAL

O=C(CC(=O)C(F)(F)C(F)(F)F)C(F)(F)F
inactive: all assays above

CC(CCl)OP(=O)(OC(C)CCl)OC(C)CCl (stereo not given)
inactive: all assays above

O=C(O)C=C(C(F)(F)F)C(F)(F)F
active: [4] 8.27 µM | CD40, CD40 (gene 958) 40.3 µM | CD69, CD69 (gene 969) 22.8 µM and 30 µM | [8] 18.8 µM | [9] 26.8 µM and 22.9 µM | [12] 30 µM and 20 µM | [13] 43 µM and 27.2 µM
inactive: [1] | [2] | [3] | [4] | [5] | [6] | CD38, CD38 (gene 952) | CD40, CD40 (gene 958) | [8] | [10] | [14]

O[Si](c1ccccc1)(c1ccccc1)c1ccccc1
active: [2] 28.9 µM | [3] 11.6 µM | [4] 20 µM | CD38, CD38 (gene 952) 32.6 µM | CD40, CD40 (gene 958) 29.6 µM | CD69, CD69 (gene 969) 31.7 µM | [8] 32.5 µM | [9] 31 µM | [10] 31.1 µM | [12] 20 µM | [13] 32.6 µM | [14] 26.8 µM
inactive: [1] | [5] | [6]

CCCCCCOC(=O)c1ccccc1O
inactive: [2] | [3] | [4] | [5] | CD38, CD38 (gene 952) | [10] | [12] | [14]
active: [2] 40.6 µM | [3] 39.8 µM | [5] 40.6 µM | [6] 37.3 µM and 39.6 µM | [7] 40.2 µM and 38.2 µM | CD38, CD38 (gene 952) 40.5 µM | CD40, CD40 (gene 958) 45.2 µM and 29.1 µM | CD69, CD69 (gene 969) 39.3 µM and 45.2 µM | [8] 27.6 µM and 45.1 µM | [9] 38.3 µM and 39.5 µM | [11] 36.9 µM and 44.8 µM | [12] 38.2 µM | [13] 38.7 µM and 45.4 µM | [14] 42.4 µM

FC(F)(F)C(F)(F)C(F)(F)C(F)(F)C(F)(F)C(F)(F)CCS
not listed: [11]
inactive: all other assays above
